Measured values taken from PubChem BioAssay (EPA / NIEHS).
Calls of active or inactive are those of the source. Rule for the calls: active = hit-call score of the fitted dose curve at least 0.9, where 1 is the maximum; inactive = score below 0.9.

Tests used:
[1] = molecular target: Transcription factor E2F1 (Homo sapiens) (UniProt Q01094); test: ATG_E2F_CIS: Attagene CIS-FACTORIAL HepG2 Assay for human E2F Transcription Factor 1 (AID 2282935); details: HepG2 Attagene cis-reporter, E2F reporter RNA transcripts; actives raise or lower the signal
In short: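 In this cis-factorial format, endogenous factor activity drives transfected reporters in HepG2; transcripts collected at 24 h are quantified by fluorescence after RT-PCR and capillary separation.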

[2] = ATG_E_Box_CIS: Attagene CIS-FACTORIAL HepG2 Assay for human Enhancer Box (E-box) (AID 2282936); details: HepG2 E-box cis-reporter transcription, actives raise or lower the signal
In short: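 Measured 24 h post-dosing in HepG2 cells transfected with multiple cis-regulated reporter units, signal being reporter mRNA induction detected by fluorescent RT-PCR with capillary electrophoresis; gain or loss fitted against DMSO.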

[3] = ATG_EGR_CIS: Attagene CIS-FACTORIAL HepG2 Assay for human Early Growth Response 1 (EGR1) (AID 2282938); details: HepG2 Attagene CIS-FACTORIAL EGR reporter mRNA; actives raise or lower the signal
In short: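 After a 24 h treatment of transiently transfected HepG2 cells, total RNA was reverse-transcribed and reporter sequences PCR-amplified, labelled and run on capillary electrophoresis. Reporters sit under cis-regulatory promoters sensing endogenous factors.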

[4] = ATG_M_19_CIS: Attagene CIS-FACTORIAL HepG2 Assay for M19 Transcription Factor (Internal Marker) (AID 2282939); details: HepG2 Attagene CIS-FACTORIAL M19 internal marker reporter; actives raise or lower the signal
In short: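 Internal marker readout, fitted in both directions against DMSO, from HepG2 cells carrying transfected cis-element reporter constructs; RT-PCR and capillary electrophoresis of reporter mRNA after 24 h exposure.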

[5] = ATG_ERE_CIS: Attagene CIS-FACTORIAL HepG2 Assay for Estrogen Response Element (ERE) (AID 2282940); details: HepG2 ERE cis-reporter, Attagene RNA transcript; actives raise or lower the signal
In short: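 After 24 h compound treatment, RNA from transfected HepG2 cells was reverse-transcribed, reporter cDNA PCR-amplified, FAM-labelled, HpaI-cut and resolved by capillary electrophoresis. ERE-driven cis reporter transcripts reflect endogenous factors; gain or loss scored against DMSO.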

[6] = ATG_Ets_CIS: Attagene CIS-FACTORIAL HepG2 Assay for human Erythroblast Transformation Specific (ETS) (AID 2282941); details: HepG2 ETS cis-reporter transcription, actives raise or lower the signal
In short: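 Bidirectional fit versus DMSO of reporter mRNA signal, detected by RT-PCR and capillary electrophoresis in HepG2 cells transiently transfected with cis-element reporters and dosed 24 h.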

[7] = molecular target: Hepatocyte nuclear factor 3-beta (Homo sapiens) (UniProt Q9Y261); test: ATG_FoxA2_CIS: Attagene CIS-FACTORIAL HepG2 Assay for human Forkhead box A2 (FOXA2) (AID 2282942); details: HepG2 cis-reporter transcription factor activity, 24 h; actives raise or lower the signal
In short: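 24 h dosing of HepG2 bearing cis-reporter constructs; mRNA readout by RT-PCR/CE fluorescence; bidirectional fit, DMSO baseline.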

[8] = ATG_GATA_CIS: Attagene CIS-FACTORIAL HepG2 Assay for human GATA Binding Protein (AID 2282944); details: HepG2 GATA cis-element reporter, Attagene multiplex mRNA; actives raise or lower the signal
In short: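 Reporter transcripts from a GATA cis-regulated unit, among multiplexed reporters in transfected HepG2 cells, were measured by RT-PCR with capillary electrophoresis after 24 h dosing. Induction or loss scored relative to DMSO.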

[9] = ATG_GLI_CIS: Attagene CIS-FACTORIAL HepG2 Assay for human Zinc Finger Protein GLI1 (AID 2282945); details: HepG2, Attagene cis-factorial reporter mRNA, GLI element; actives raise or lower the signal
In short: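 HepG2 cells transiently transfected with cis-promoter multiplexed reporter units report endogenous transcription factor activity. After 24 h chemical exposure, reporter mRNA was quantified by RT-PCR, 6-FAM labelling, HpaI digestion and capillary electrophoresis, with bidirectional fitting against DMSO.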

[10] = ATG_GRE_CIS: Attagene CIS-FACTORIAL HepG2 Assay for human Glucocorticoid Response Elements (GRE) (AID 2282947); details: HepG2 GRE cis-reporter, Attagene multiplex mRNA; actives raise or lower the signal
In short: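 HepG2, transient cis-reporter transfection, 24 h. Reporter mRNA: RT-PCR then CE, fluorescence. Fit both directions vs DMSO.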

[11] = ATG_ISRE_CIS: Attagene CIS-FACTORIAL HepG2 Assay for human Interferon Regulatory Factor 1 (IRF1) binding to an Interferon-Stimulated Response Element (ISRE) (AID 2282948); details: HepG2 ISRE cis-reporter (Attagene), mRNA transcription readout; actives raise or lower the signal
In short: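 Uses HepG2 liver cells transfected with cis-regulated reporters and measures mRNA 24 h post-dosing through RT-PCR, primer-extension labelling and capillary electrophoresis, with DMSO as negative control.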

[12] = ATG_M_32_CIS: Attagene CIS-FACTORIAL HepG2 Assay for M32 Transcription Factor (Internal Marker) (AID 2282949); details: HepG2 Attagene cis-factorial M32 reporter, mRNA; actives raise or lower the signal;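 note: background control marker of the multiplexed CIS panel rather than a real target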
In short: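 Using DMSO as baseline, bidirectional curve fits were applied to reporter mRNA signals. These came from transiently transfected HepG2 cells exposed for 24 h, with RNA analysed by RT-PCR, FAM primer extension, HpaI digestion and CE.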

[13] = ATG_M_06_CIS: Attagene CIS-FACTORIAL HepG2 Assay for M06 Transcription Factor (Internal Marker) (AID 2282950); details: HepG2 Attagene CIS-FACTORIAL M06 internal marker reporter; actives raise or lower the signal
In short: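 Serves as a background control readout. Transfected HepG2 exposed to compounds for 24 h, then reporter transcripts quantified by fluorescent RT-PCR and capillary electrophoresis. Both directions fitted against DMSO baseline.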

[14] = molecular target: Hypoxia-inducible factor 1-alpha (Homo sapiens) (UniProt Q16665); test: ATG_HIF1a_CIS: Attagene CIS-FACTORIAL HepG2 Assay for human Hypoxia Inducible Factor 1 (HIF1A) (AID 2282951); details: HepG2 Attagene cis-factorial HIF1a reporter transcription; actives raise or lower the signal
In short: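 After 24 h chemical exposure of reporter-transfected HepG2 cells, reporter cDNA was PCR-amplified, labelled by 6-FAM primer extension (2 min 95 C, 20 s 68 C, 10 min 72 C), HpaI-cut (2 h, 37 C) and analysed by CE.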

[15] = molecular target: Hepatocyte nuclear factor 6 (Homo sapiens) (UniProt Q9UBC0); test: ATG_HNF6_CIS: Attagene CIS-FACTORIAL HepG2 Assay for human Hepatocyte Nuclear Factor 6 (HNF6) (AID 2282952); details: HepG2 Attagene cis-factorial HNF6 reporter transcription; actives raise or lower the signal
In short: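 Twenty-four-hour chemical treatment of reporter-transfected HepG2 cells precedes RNA isolation, DNase-treated reverse transcription and PCR of reporter sequences. Labelled fragments are sized by capillary electrophoresis and fitted bidirectionally versus DMSO.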

[16] = molecular target: Heat shock factor protein 1 (Homo sapiens) (UniProt Q00613); test: ATG_HSE_CIS: Attagene CIS-FACTORIAL HepG2 Assay for human Heat Shock Transcription Factor 1 (HSE) (AID 2282953); details: HepG2 HSE cis-reporter, Attagene RNA transcription; actives raise or lower the signal
In short: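 Endogenous transcription factor activity in transiently transfected HepG2, read as reporter mRNA by RT-PCR with fluorescent capillary electrophoresis after 24 h. Gain or loss of signal fitted versus DMSO baseline.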

[17] = ATG_FoxO_CIS: Attagene CIS-FACTORIAL HepG2 Assay for human Forkhead box O (FoxO) (AID 2282943); details: HepG2 Attagene cis-reporter, FoxO element, mRNA; actives raise or lower the signal
In short: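 HepG2 cells transiently transfected with cis-promoter-driven multiple reporter transcription units; 24 h after chemical dosing, reporter mRNA quantified by RT-PCR, fluorescent primer extension, HpaI digestion and capillary electrophoresis. Bidirectional fitting versus DMSO baseline.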

[18] = molecular target: Bile acid receptor (Homo sapiens) (UniProt Q96RI1); test: ATG_IR1_CIS: Attagene CIS-FACTORIAL HepG2 Assay for human Nuclear Receptor Subfamily 1 Group H Member 4 (NR1H4), IR1 submotif (AID 2282946); details: IR1 reporter transcription, actives raise or lower the signal
In short: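 Readout: reporter transcript levels by RT-PCR with fluorescent capillary electrophoresis, from HepG2 cells transiently transfected with multiplexed cis-regulated reporters and dosed 24 h. Gain- or loss-of-signal fitted versus DMSO negative control.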

[19] = ATG_MRE_CIS: Attagene CIS-FACTORIAL HepG2 Assay for human Metal Responsive Element (MRE) (AID 2282954); details: HepG2 MRE cis-reporter transcription, Attagene multiplex; actives raise or lower the signal
In short: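 Readout: capillary electrophoresis of 6-FAM-labelled, HpaI-digested RT-PCR reporter products. System: HepG2 cells carrying transient multiplexed cis reporters, dosed 24 h. Analysis: bidirectional fit, DMSO baseline.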

Measured: AC50

Chain of Hypoxia-inducible factor 1-alpha (Homo sapiens) (Q16665 whole entry, looked up): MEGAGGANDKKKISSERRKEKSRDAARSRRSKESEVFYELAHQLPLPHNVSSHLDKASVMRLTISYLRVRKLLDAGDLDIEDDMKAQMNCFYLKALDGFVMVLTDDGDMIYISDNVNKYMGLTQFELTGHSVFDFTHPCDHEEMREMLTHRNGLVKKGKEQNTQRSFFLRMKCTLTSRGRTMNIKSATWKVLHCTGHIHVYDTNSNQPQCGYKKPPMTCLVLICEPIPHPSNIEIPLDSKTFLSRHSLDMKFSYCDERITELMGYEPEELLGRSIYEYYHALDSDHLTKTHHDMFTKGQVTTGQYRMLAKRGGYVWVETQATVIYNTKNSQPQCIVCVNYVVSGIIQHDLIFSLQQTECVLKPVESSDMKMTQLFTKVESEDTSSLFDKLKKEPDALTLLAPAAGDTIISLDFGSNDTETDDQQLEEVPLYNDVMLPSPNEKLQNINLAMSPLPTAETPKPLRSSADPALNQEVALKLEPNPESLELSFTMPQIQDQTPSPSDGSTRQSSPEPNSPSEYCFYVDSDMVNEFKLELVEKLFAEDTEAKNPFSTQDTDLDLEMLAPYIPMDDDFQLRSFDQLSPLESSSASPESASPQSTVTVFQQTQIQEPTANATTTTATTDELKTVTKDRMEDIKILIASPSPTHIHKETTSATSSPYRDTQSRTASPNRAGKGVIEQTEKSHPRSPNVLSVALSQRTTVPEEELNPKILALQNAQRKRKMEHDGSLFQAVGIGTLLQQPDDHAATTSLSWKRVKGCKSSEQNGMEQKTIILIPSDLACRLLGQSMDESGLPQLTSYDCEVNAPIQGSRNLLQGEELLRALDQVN
Chain of Bile acid receptor (Homo sapiens) (Q96RI1 whole entry, looked up): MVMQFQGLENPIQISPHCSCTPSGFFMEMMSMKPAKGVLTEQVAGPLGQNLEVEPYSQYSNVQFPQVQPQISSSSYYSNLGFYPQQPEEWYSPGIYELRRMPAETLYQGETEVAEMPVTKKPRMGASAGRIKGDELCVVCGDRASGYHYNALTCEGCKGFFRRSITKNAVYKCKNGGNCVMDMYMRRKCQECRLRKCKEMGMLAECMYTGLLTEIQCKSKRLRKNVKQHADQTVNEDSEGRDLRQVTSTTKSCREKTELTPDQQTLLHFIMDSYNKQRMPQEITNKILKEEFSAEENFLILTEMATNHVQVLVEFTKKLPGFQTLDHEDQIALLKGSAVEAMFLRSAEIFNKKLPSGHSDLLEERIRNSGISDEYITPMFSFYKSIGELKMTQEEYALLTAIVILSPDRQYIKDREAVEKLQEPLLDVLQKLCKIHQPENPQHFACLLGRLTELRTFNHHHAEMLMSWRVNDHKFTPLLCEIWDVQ
Chain of Heat shock factor protein 1 (Homo sapiens) (Q00613 whole entry, looked up): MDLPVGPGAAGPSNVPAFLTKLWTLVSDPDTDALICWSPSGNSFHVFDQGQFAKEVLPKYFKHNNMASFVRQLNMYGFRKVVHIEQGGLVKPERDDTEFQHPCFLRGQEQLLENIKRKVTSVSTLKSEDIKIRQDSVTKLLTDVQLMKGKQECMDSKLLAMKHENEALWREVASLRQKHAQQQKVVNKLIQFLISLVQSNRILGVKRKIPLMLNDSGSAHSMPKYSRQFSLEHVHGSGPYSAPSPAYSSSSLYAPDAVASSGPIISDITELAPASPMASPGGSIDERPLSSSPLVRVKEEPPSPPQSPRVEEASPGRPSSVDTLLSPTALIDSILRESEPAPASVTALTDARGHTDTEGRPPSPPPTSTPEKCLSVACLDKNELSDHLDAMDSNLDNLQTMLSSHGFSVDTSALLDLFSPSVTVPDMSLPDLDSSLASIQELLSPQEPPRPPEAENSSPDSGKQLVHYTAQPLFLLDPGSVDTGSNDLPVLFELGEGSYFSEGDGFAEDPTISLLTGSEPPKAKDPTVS
Chain of Hepatocyte nuclear factor 3-beta (Homo sapiens) (Q9Y261 whole entry, looked up): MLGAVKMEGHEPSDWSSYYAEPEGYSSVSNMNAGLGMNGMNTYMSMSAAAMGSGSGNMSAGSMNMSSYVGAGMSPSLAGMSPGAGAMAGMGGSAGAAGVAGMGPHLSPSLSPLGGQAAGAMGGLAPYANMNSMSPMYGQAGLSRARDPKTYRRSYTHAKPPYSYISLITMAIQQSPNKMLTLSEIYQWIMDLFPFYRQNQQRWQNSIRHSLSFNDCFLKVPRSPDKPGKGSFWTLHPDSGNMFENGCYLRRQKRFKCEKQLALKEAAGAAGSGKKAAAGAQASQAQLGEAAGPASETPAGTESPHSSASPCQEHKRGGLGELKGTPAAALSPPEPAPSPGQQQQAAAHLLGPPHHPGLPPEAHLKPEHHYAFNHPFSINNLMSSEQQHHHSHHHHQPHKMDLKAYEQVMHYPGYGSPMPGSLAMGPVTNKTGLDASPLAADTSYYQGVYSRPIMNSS
Chain of Transcription factor E2F1 (Homo sapiens) (Q01094 whole entry, looked up): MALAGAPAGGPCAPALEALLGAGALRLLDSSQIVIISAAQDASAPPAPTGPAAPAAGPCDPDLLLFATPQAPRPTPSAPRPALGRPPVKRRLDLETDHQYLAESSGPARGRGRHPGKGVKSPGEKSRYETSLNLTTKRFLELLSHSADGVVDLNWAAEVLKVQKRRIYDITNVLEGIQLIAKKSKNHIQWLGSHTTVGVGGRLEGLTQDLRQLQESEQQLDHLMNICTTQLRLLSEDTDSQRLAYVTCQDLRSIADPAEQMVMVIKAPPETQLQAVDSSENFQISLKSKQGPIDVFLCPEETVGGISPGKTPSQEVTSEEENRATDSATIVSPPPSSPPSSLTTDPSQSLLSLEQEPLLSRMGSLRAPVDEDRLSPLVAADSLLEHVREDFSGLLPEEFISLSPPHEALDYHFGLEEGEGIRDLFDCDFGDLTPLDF
Chain of Hepatocyte nuclear factor 6 (Homo sapiens) (Q9UBC0 whole entry, looked up, the tested form may be a part): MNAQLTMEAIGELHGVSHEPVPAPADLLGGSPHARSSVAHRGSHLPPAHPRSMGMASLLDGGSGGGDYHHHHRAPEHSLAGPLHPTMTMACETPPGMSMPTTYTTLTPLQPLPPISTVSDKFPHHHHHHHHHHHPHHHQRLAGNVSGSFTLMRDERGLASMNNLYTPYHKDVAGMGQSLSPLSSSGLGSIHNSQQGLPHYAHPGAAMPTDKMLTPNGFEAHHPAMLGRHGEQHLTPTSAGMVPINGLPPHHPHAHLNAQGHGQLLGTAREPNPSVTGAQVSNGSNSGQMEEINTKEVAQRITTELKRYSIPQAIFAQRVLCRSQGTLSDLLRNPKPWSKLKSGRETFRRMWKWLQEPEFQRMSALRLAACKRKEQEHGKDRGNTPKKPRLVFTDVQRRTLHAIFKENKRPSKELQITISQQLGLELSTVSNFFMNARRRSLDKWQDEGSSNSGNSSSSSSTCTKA

c1ccc2cnccc2c1
not listed: [17] | [18] | [19]
inactive: all other assays above

CCCCCCOc1ccc(N)cc1
not listed: [9]
inactive: all other assays above

Cc1cc(C)n(CO)n1
not listed: [10] | [15]
inactive: all other assays above

CC1=CCC2CC1C2(C)C (stereo not given)
not listed: [3] | [9] | [10] | [18] | [19]
inactive: all other assays above

Cc1cc(C)c(C=O)c(C)c1
inactive: all assays above

N#CC1(N)CCCCC1
not listed: [15] | [17] | [18]
inactive: all other assays above

c1ccc2sc(SSN3CCOCC3)nc2c1
active: [3] 100 µM | [17] 158 µM | [9] 79.4 µM | [18] 105 µM | [14] 32.2 µM | [16] 69.6 µM | [19] 123 µM
not listed: [10]
inactive: all other assays above

C=CCOC(=O)c1ccc(C(=O)OCC=C)c(C(=O)OCC=C)c1
active: [2] 140 µM | [5] 22.8 µM
not listed: [15] | [18]
inactive: all other assays above

Cc1c(O)cccc1O
active: [5] 61.4 µM
not listed: [10] | [16]
inactive: all other assays above

CC1=NN(c2ccc(S(=O)(=O)O)cc2)C(=O)C1N=Nc1ccccc1 (stereo not given)
not listed: [10] | [15] | [18]
inactive: all other assays above

Fc1ccc(Br)cc1
active: [5] 21.1 µM
not listed: [3] | [16] | [18]
inactive: all other assays above

CC(C)CCOCc1ccccc1
not listed: [3] | [18]
inactive: all other assays above

CCCCNC(=S)NCCCC
not listed: [10] | [17]
inactive: all other assays above

Cc1c(C(=O)c2c[nH]n(C)c2=O)ccc(S(C)(=O)=O)c1C1=NOCC1
not listed: [16] | [18]
inactive: all other assays above
